# From PubChem BioAssay
# Active and inactive are the calls of the source.
# Experiments:
# Albumin (Bos taurus) = Albumin (Bos taurus) (UniProt P02769); assay: compounds binding labelled BSA control protein – biochemical, small-molecule microarray, Alexa647 label, 635/667 nm fluorescence, artefact control for SMM control protein annotation, profiling panel (AID 1118); conditions: BSA-A647 binding, fluorescence 635 nm, higher = more signal;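 further: score merges 667 nm emission intensity and signal-to-noise per printed compound spot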
# [1] = probe aXIP binding to arrayed compounds – biochemical, NeuroSMM set, 635/667 nm fluorescence, primary screen (AID 1119); conditions: small-molecule microarray, higher = more signal, called active from +8 up or from −8 down;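 further: probe is the protein aXip251-270 applied at 1 µg/mL to compound-printed slides; binding of probe to printed compounds measured as 667 nm fluorescence plus signal to noise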
# [2] = probe aNOTCH3 binding on compound microarray – biochemical, small-molecule microarray, 635/667 nm fluorescence, primary screen (AID 1120); conditions: higher = more signal;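 further: probe is a biotin-tagged antibody raised against NOTCH3 rather than NOTCH3 protein; score merges spot fluorescence near 667 nm with spot signal to noise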
# [3] = probe aNOTCH2 binding on compound microarray – biochemical, small-molecule microarray, 635/667 nm fluorescence, primary screen (AID 1121); conditions: higher = more signal;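 further: score merges feature fluorescence read at 667 nm with its signal to noise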
# [4] = target: Carbonic anhydrase 2 (Homo sapiens) (UniProt P00918); assay: compounds binding carbonic anhydrase 2 – biochemical, small-molecule microarray, Alexa647-labelled CAII, profiling panel (AID 1122); conditions: CAII-A647 binding fluorescence, higher = more signal
# [5] = COS7 lysate on small-molecule microarray, probe aHis, 635 nm (AID 1123); conditions: COS7 cell lysate, fluorescence, higher = more signal;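 further: z-score combines 667nm fluorescence intensity with signal-to-noise per printed compound spot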
# [6] = probe aLAP1 signal on lysate-treated microarray – cell lysate, small-molecule microarray, COS7 lysate, primary screen (AID 1124); conditions: probe aLAP1, fluorescence, higher = more signal;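 further: lysate comes from COS7 cells expressing LAP1 and is applied at 0.3 µg/mL; score merges spot fluorescence near 667 nm with signal-to-noise over triplicate slides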
# Sam68 (KHDRBS1) = assay: compounds binding KHDRBS1 protein – biochemical, small-molecule microarray, 635 nm fluorescence, primary screen (AID 1125); conditions: higher = more signal;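 further: score merges 667 nm channel intensity with signal to noise over triplicate slides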
# [7] = test system: Chordin-like protein 2 (CHRDL2); assay: compounds binding chordin-like 2 – biochemical, small-molecule microarray, 635 nm fluorescence, primary screen (AID 1126); conditions: fluorescence 635 nm, higher = more signal;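 further: printed compound slides probed with Chrdl2 protein at 4 µg/mL for 1 h at 4 C; score merges 667 nm emission intensity with signal to noise over three replicate slides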
# [8] = target: Concanavalin-A (Canavalia ensiformis) (UniProt P02866); assay: compounds binding concanavalin A lectin – biochemical, small-molecule microarray, Alexa647 label, 635 nm, artefact control for SMM control protein annotation, primary screen (AID 1127); conditions: ConA-A647 binding fluorescence, higher = more signal;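 further: z combines 667 nm emission intensity with signal-to-noise across three replicate slides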
# Concanavalin-A (Canavalia ensiformis), sequence (P02866 whole entry, looked up): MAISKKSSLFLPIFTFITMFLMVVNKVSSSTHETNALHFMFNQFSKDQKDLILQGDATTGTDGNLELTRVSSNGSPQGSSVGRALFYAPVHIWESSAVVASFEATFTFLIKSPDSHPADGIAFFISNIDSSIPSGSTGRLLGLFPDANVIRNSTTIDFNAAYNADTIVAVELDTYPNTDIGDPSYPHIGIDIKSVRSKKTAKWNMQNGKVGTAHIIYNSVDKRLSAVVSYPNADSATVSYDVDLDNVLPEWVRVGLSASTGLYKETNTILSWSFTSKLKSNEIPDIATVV
# Albumin (Bos taurus), sequence (P02769 whole entry, looked up): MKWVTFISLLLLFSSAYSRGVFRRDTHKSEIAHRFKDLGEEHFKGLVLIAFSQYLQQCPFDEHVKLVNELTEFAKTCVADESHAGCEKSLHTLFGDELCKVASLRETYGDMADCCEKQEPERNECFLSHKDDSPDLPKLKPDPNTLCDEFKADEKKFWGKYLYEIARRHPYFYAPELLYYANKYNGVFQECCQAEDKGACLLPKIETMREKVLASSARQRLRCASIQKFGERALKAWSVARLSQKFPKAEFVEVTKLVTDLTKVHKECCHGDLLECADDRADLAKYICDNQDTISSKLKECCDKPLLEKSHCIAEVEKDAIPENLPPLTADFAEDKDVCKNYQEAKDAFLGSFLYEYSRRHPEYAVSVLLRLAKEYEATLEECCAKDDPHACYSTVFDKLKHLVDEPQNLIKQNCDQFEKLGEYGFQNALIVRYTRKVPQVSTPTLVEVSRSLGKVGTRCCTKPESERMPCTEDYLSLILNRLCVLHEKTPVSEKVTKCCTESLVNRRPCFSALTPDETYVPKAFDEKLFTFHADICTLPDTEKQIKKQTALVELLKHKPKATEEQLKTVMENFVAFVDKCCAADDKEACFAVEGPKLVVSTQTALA
Structure (SMILES),composite z-score (Albumin (Bos taurus)),composite Z-score [1],composite z-score [2],composite z-score [3],composite z-score [4],composite z-score [5],composite z-score [6],composite z-score (Sam68 (KHDRBS1)),composite z-score [7],composite z-score [8]
COc1cc(C(O)C2C=CC3C(=O)N(c4ccccc4)C(=O)C3N2Nc2ccc(C#N)cc2)cc(OC)c1OC (stereo not given),1.01,0.0402 (inactive),0.178,0.135,0.883,3.23,1.26,1.32,-1.05,1.21
C=CCC(OC(C)=O)[C@@H]1[C@@H](N(Cc2cccc3ccccc23)C(=O)c2ccc(C)cc2)c2cc(OCCCO)ccc2N1C(=O)Cc1ccc(OC)cc1 (stereo not given in full),0.15,-0.858 (inactive),0.114,-0.127,0.112,0.223,-0.0098,0.175,0.352,0.0517
[N-]=[N+]=NCc1ccccc1C[C@]1(C(=O)NCCN2CCOCC2)N=C(c2ccc(OCCCO)cc2)O[C@H]1c1ccccc1N=[N+]=[N-],0.926,0.255 (inactive),0.356,0.253,0.599,2.62,0.645,1.29,-0.509,1.16
O=C1C2C=CC(C(O)c3cccs3)N(Nc3ccccc3F)C2C(=O)N1c1ccccc1 (stereo not given),0.512,-0.413 (inactive),-0.0728,-0.181,0.419,1.55,0.118,0.794,-0.399,0.653
CC(C)CNC(=O)[C@@H]1c2ccccc2C(=O)N(Cc2cc(C(F)(F)F)cc(C(F)(F)F)c2)[C@H]1c1ccc(CO)cc1,-0.881,0.0089 (inactive),0.0596,0.127,0.5,0.361,0.0574,-0.636,-0.629,-0.928
O=C/C=C/c1ccc(Cl)cc1,-1.04,0.411 (inactive),-0.186,-0.127,-0.457,-0.267,-0.565,-1.01,0.0502,-0.184
CC(=O)C1=CCC(c2ccccc2)N(S(=O)(=O)c2ccc(C)cc2)C1 (stereo not given),0.632,-0.685 (inactive),0.101,-0.0439,0.66,2.5,0.763,0.579,0.725,0.789
CN1C(=O)C2C(C1=O)C1C=C(CCCO)C2C(c2cccs2)N1C (stereo not given),0.565,0.654 (inactive),-0.154,-0.231,0.779,0.138,1.62,-0.27,-0.0999,-0.774
[N-]=[N+]=Nc1ccccc1[C@H]1OC(c2ccc(OCCCO)cc2)=N[C@@]1(CCS(=O)(=O)c1ccccc1)C(=O)O,0.622,0.254 (inactive),-0.0647,0.0278,0.419,2.77,0.425,0.0569,-0.378,0.475
COCCOC(=O)N1C(=O)[C@@]2(c3cc(C#CC4=CCCCC4)ccc31)[C@H](C(=O)N1CCc3cc(OC)c(OC)cc3C1)[C@H]1C(=O)O[C@H](c3ccccc3)[C@H](c3ccccc3)N1[C@@H]2c1ccccc1OCCO,-0.092,-0.243 (inactive),-0.068,-0.118,-0.0205,-0.0785,0.498,0.6,1.03,1.07
COc1ccc(C#Cc2ccc3c(c2)[C@]2(C(=O)N3)[C@H](c3ccc(O)cc3)N3[C@H](c4ccccc4)[C@H](c4ccccc4)OC(=O)[C@H]3[C@@H]2C(=O)N2CCCCCCC2)cc1,0.814,5.12 (inactive),1.84,0.939,0.504,3.27,0.998,1.31,1.23,1.14
CN(C)CCCNC(=O)[C@@]1(Cc2ccccc2I)c2ccccc2C(=O)N(Cc2ccccc2C(F)(F)F)[C@H]1c1ccc(CO)cc1,-0.212,0.179 (inactive),-0.286,-0.146,0.662,2.4,0.557,1.02,-1.07,-0.17
[N-]=[N+]=NCc1ccccc1[C@H]1OC(c2ccc(OCCCO)cc2)=N[C@@]1(CCS(=O)(=O)c1ccccc1)C(=O)N1CCOCC1,1.05,1.09 (inactive),0.515,0.268,0.819,3.05,0.362,1.3,-0.584,1.11
O=C1OCC=C[C@H]2OC34C=CCN(c5ccc6ccccc6c5)C(=O)[C@H]3N(CCCO)C(=O)[C@@H]4[C@@H]12 (stereo not given in full),0.314,0.102 (inactive),-0.256,-0.07,0.709,-0.559,1.26,-1.39,-0.824,-0.223
[N-]=[N+]=NCc1ccccc1[C@@H]1OC(c2ccc(OCCCO)cc2)=N[C@]1(Cc1ccccc1N=[N+]=[N-])C(=O)NCc1ccccc1,0.753,-0.0079 (inactive),0.111,0.0427,0.42,1.25,0.272,1.26,0.16,0.815
COCCOC(=O)N1C(=O)[C@@]2(c3cc(C#CCC(C(=O)OC)C(=O)OC)ccc31)[C@H](C(=O)N1CCCCCCC1)[C@H]1C(=O)O[C@H](c3ccccc3)[C@H](c3ccccc3)N1[C@@H]2c1ccc(OCCO)cc1,0.786,4.41 (inactive),1.61,0.738,0.643,3.78,1.06,1.3,1.53,1.15
C=CCOC(=O)[C@H]1[C@@H]2C(=O)O[C@@H](c3ccccc3)[C@@H](c3ccccc3)N2[C@@H](c2ccc(OCCOC(=O)[C@@H]3C[C@@H]4C(=O)NCC(=O)N4[C@@H]3c3ccc(O)cc3)cc2)[C@]12C(=O)Nc1ccccc12,0.212,1.07 (inactive),0.0006,-0.168,0.475,2.45,0.537,1.29,1.32,1.11
CO[C@H]1O[C@H](CO)[C@@H](OC(=O)Nc2ccc3c(c2)OCO3)[C@H](OC(=O)Nc2ccccc2)[C@H]1OC(=O)Nc1ccccc1,-0.21,0.118 (inactive),0.0773,-0.102,0.406,2.04,0.637,1.19,0.261,0.143
C=C[C@@H](COC(C)=O)N(Cc1ccccc1[N+](=O)[O-])S(=O)(=O)c1ccc(Br)cc1,0.138,1.55 (inactive),0.122,0.181,0.659,-0.0383,0.343,0.92,1.32,0.602
CCCN1C(=O)[C@]2(COC(c3ccc(OCCCO)cc3)=N2)Cc2ccccc21,0.0531,0.305 (inactive),-0.0026,-0.0009,0.64,1.93,-0.218,1.11,-0.125,1.13
COc1c(C)cc(-c2cc3c(c(-c4ccc(Oc5ccccc5)cc4)n2)[Si](C(C)C)(C(C)C)OC3)cc1C,-0.237,-0.591 (inactive),0.0208,0.0016,-0.229,-0.202,0.151,-1.07,-0.206,-0.52
COC(=O)C1=CC(CCCO)=CC(C2CC2)N(Cc2sc3ccccc3c2Cl)C=C1C(=O)OC (stereo not given),0.932,0.408 (inactive),0.224,-0.0209,0.817,1.55,1.01,1.3,-0.236,0.949
CCOC(=O)C[C@H]1[C@H](OC(=O)c2ccc(C(=O)c3ccccc3)cc2)[C@@H](NC(=O)C2CCCCC2)c2cc(OCCCO)ccc2N1C(=O)c1ccccc1,0.473,0.599 (inactive),0.369,-0.132,0.159,1.54,0.297,1.31,-0.047,0.799
COc1cccc(C(=O)O[C@H]2CC[C@]3(C)C4=C(CCC3C2(C)C)[C@]2(C)CC[C@H]([C@H](C)CCCC(C)C)[C@@]2(C)CC4)c1 (stereo not given in full),0.111,-0.424 (inactive),-0.0414,-0.132,0.202,0.279,-0.147,0.166,0.585,0.254
CN(C)CCCCNC(=O)[C@H]1C[C@H]2C(=O)N[C@@H](Cc3ccccc3)C(=O)N2[C@H]1c1ccc(O)cc1,0.356,0.124 (inactive),0.143,-0.0684,0.158,0.538,0.263,1.3,0.956,0.863
CC(C)CNC(=O)[C@@]1(c2ccc([N+](=O)[O-])cc2)CC(=O)N(CC23CC4CC(CC(C4)C2)C3)[C@@H]1c1ccc(CO)cc1I,-0.0275,0.493 (inactive),0.54,-0.0001,0.259,2.03,0.451,1.32,0.499,0.974
COCCOC(=O)N1C(=O)[C@@]2(c3cc(C#CCC(C(=O)OC)C(=O)OC)ccc31)[C@H](C(=O)N1CCN(c3ncccn3)CC1)[C@H]1C(=O)O[C@H](c3ccccc3)[C@H](c3ccccc3)N1[C@@H]2c1ccc(OCCO)cc1,0.727,1.44 (inactive),0.0097,-0.14,0.323,1.35,0.522,1.3,0.17,1.09
Cc1ccc(F)cc1S(=O)(=O)N[C@@H]1CCN(Cc2ccc(-c3ccccc3)cc2)C1,0.413,-0.569 (inactive),-0.126,-0.0598,0.482,0.249,0.625,0.581,0.776,-0.0888
C=CCC(OC(C)=O)[C@@H]1[C@@H](N(Cc2cccc3ccccc23)C(=O)c2cccc3ccccc23)c2cc(OCCCO)ccc2N1C(=O)c1ccc2ccccc2n1 (stereo not given in full),-0.0648,0.639 (inactive),0.0556,-0.0323,-0.12,0.656,-0.342,-0.0153,0.366,-0.0505
